Laboratory results from PubChem BioAssay (NCI).
About 79,000 compounds went through this panel and 15% of them were active in at least one assay; those are over-represented in the sample as a whole. No stated cut-off is given here; in the data, active means growth inhibition above about 70%; inactive means the rest.

Assays:
[1] = NCI Yeast Anticancer Drug Screen. Data for the rad50 strain (AID 155);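 further: 0% = growth of vehicle-only cultures of the same strain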; conditions: S. cerevisiae rad50 strain growth inhibition; at 50.0 µM; hits give high values
In short: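 Inhibition values express reduced yeast growth in compound-treated cultures relative to vehicle-treated controls.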

[2] = NCI Yeast Anticancer Drug Screen. Data for the mec2-1 strain (AID 157); conditions: S. cerevisiae mec2-1 strain, at 50.0 µM, hits give high values
In short: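 Cells of the genetically defined mec2-1 yeast strain are incubated with test compound. Inhibition of growth is calculated against vehicle-treated controls.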

[3] = NCI Yeast Anticancer Drug Screen. Data for the sgs1 mgt1 strain (AID 161);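 further: 0% = growth of cultures given vehicle only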; conditions: S. cerevisiae sgs1 mgt1 strain, at 50.0 µM, hits give high values
In short: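 Inhibition of yeast growth, normalised to vehicle-treated controls, is reported for a strain bearing genetic alterations in DNA damage repair.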

[4] = NCI Yeast Anticancer Drug Screen. Data for the cln2 rad14 strain (AID 165);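 further: 0% = growth equal to vehicle treated cultures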; conditions: S. cerevisiae cln2 rad14 strain, at 50.0 µM, hits give high values
In short: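 The screen exposed genetically defined yeast (cln2 rad14) to test compounds and scored growth inhibition relative to vehicle-treated controls.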

[5] = NCI Yeast Anticancer Drug Screen. Data for the bub3 strain (AID 167); conditions: S. cerevisiae bub3 mutant strain, at 50.0 µM, hits give high values
In short: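 Steps: expose the mutant yeast strain to compound; grow alongside vehicle-treated cultures; measure growth; express inhibition against the vehicle cultures.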

[6] = NCI Yeast Anticancer Drug Screen. Data for the mlh1 rad18 strain (AID 175); conditions: S. cerevisiae mlh1 rad18 strain growth inhibition; at 50.0 µM; hits give high values
In short: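 Compound-treated yeast growth, normalised to vehicle controls. Strain bears defined DNA repair mutations.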

Measured: growth inhibition

O=Ic1ccccc1
inactive: [1] 16.6% | [2] 0.2% | [3] 1.5% | [4] 10.9% | [5] -0.3% | [6] -8.8%

O=C1CSC(c2cccc(O)c2)N1c1nncs1 (stereo not given)
inactive: [1] 6.75% | [2] 12.9% | [3] 21.9% | [4] 12.7% | [5] 14.2% | [6] 15.2%

O=C1CCN2CCC(=O)c3c2c(cc2ccccc32)N1
inactive: [1] 6.25% | [2] -15.8% | [3] -4.45% | [4] 10.3% | [5] -12.7% | [6] -12.6%

CC(C)/C=C(\C#N)C(=O)O
inactive: [1] -3.2% | [2] -13.5% | [3] -1.2% | [4] -0.8% | [5] -2.65% | [6] 1.3%

COc1cc(C2c3cc4c(cc3OC(NC3CCCCC3)C2C)OCO4)cc(OC)c1OC (stereo not given)
inactive: [1] -0.35% | [2] -9.4% | [3] -2.4% | [4] 27.8% | [5] 24.6% | [6] -20.9%

Cc1sc2[nH]c(=O)oc(=O)c2c1C
inactive: [1] 44% | [2] -10.1% | [3] 36.2% | [4] 30.1% | [5] 10.5% | [6] 55.8%

CCOC(=O)\C(C#N)=C/C=C(C)/C(C)=C/Nc1ccc([N+](=O)[O-])cc1[N+](=O)[O-]
inactive: [1] 10.9% | [2] 7.85% | [3] -18.4% | [4] -5.2% | [5] 0.8% | [6] 22.6%

CCOC(=O)/C(O)=C\c1cc(Br)c(OC)cc1[N+](=O)[O-]
inactive: [1] 54.6% | [2] 49.7% | [3] 58.4% | [4] 9.6% | [5] 30.8% | [6] 64%

Cc1cc(C)c(N)cc1C
inactive: [1] 3.9% | [2] 13% | [3] -20.4% | [4] -43.5% | [5] -2.2% | [6] -2.5%

CCC(C)c1cc(C(C)(C)C)cc(-n2nc3ccccc3n2)c1OS(=O)(=O)c1cccc(N)c1 (stereo not given)
inactive: [1] -4.4% | [2] -27.1% | [3] -12.8% | [4] 2.7% | [5] -16.9% | [6] -22%

CCOC(=O)COC(=O)CCc1ccccc1
inactive: [1] 0.3% | [2] -39.6% | [3] -5% | [4] -36.8% | [5] -12.9% | [6] 0.45%

Cn1ccc2c3ccsc3ccc21
inactive: [1] 21.8% | [2] 6.35% | [3] 4.55% | [4] -5.5% | [5] 4.3% | [6] 1.05%

C=CC1=C(C)C2=NC1=CC1=NC(=CC3=C(C)C4=C(O)[C@H](C(=O)OC)C(=C5NC(=C2)[C@@H](C)[C@@H]5CCC(=O)O)C4=N3)C(CC)=C1C
inactive: [1] 1.65% | [2] 8.1% | [3] 31.2% | [4] 28.1% | [5] 21.1% | [6] 5.9%

CC(C)OC(=O)Oc1ccc(Cl)cc1Cl
inactive: [1] 6.2% | [2] -19.1% | [3] 10.1% | [4] -47.2% | [5] -9.95% | [6] 3.45%

NCCCCN(CCCN)C(=O)c1ccccc1
inactive: [1] 5.5% | [2] -2.2% | [3] -17.8% | [4] 1.8% | [5] -14.3% | [6] -68.9%

CCOC(=O)/C=C/C1(CCOC(C)=O)CCCCC1
inactive: [1] 12.8% | [2] -27.8% | [3] -2.9% | [4] 21% | [5] -4% | [6] 14.9%

Cc1ccncc1S(=O)(=O)O
inactive: [1] 14.6% | [2] 8.85% | [3] 2.3% | [4] -12.2% | [5] 1.7% | [6] 1.75%

CCOc1nc(N)nc(C)c1N=Nc1ccccc1C
inactive: [1] 18.8% | [2] 18.1% | [3] 5.7% | [4] -12.5% | [5] 12.2% | [6] 15.7%

C/C(=C1\SC(=S)N(C2OC(CO)C(O)C(O)C2O)C1=O)c1ccco1 (stereo not given)
inactive: [1] -14% | [2] -9.3% | [3] -33.2% | [4] -0.85% | [5] -3.3% | [6] -32.9%

COc1c2ccoc2c(OC)c2oc(=O)ccc12
inactive: [1] 13.3% | [2] -23.6% | [3] 11.7% | [4] 17.2% | [5] -4% | [6] -2.45%
